D3 antag: D3 dopamine receptor (human) antagonism | P35462 | D3R cells, DiscoveRx beta-arrestin luminescence, antagonist mode; active compounds read low | max response, negative = inhibition, % | 2.5% of 360,000 active; in the data active = max response below about -50%; inconclusive = no clear call, values can overlap the other calls; also: % is scaled to controls: 0 for no effect and ±100 for the full control effect
Target sequence (P35462 whole entry, looked up): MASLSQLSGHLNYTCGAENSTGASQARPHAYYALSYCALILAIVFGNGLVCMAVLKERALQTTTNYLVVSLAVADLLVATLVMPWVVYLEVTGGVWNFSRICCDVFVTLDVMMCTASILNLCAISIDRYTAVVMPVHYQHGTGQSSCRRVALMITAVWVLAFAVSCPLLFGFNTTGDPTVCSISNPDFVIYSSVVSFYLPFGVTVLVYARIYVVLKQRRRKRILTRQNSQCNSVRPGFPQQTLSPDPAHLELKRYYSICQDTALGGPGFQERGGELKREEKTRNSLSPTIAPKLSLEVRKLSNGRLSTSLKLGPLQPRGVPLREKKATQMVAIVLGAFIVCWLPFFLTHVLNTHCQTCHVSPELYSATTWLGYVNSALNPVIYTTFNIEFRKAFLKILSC
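Cells plated overnight at 1500 cells/well, then exposed to library compounds with dopamine controls for 90 minutes at 37 degrees C. DiscoveRx reagent added for 30–60 minutes at room temperature; luminescence read, quantitative HTS format.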
DRD3 agonist: agonists of human D3 dopamine receptor; 0.58% of 410,000 active; D3R DiscoveRx beta-arrestin cells, luminescence, 90 min; P35462; max activation, %; in the data active = max activation above about 30%; also: 0% is about no effect
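Agonist mode: compounds and dopamine controls were applied to plated cells for 90 min at 37 degrees C after an overnight attachment at 1500 cells/well. Luminescent read-out followed 30 - 60 minutes at room temperature with DiscoveRx detection reagent.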
GLP-1R inv ag: inverse agonists of human GLP-1 receptor; HEK293 GLP-1R CRE-luciferase, luminescence, 24 h; GLP-1R form is constitutively active; Potency, µM (titrated, usually from 38.3 µM), for the others: top-dose activity change, negative = inhibition, actives largely listed as inhibitors; 1.6% of 410,000 active; also: potency is read from the fitted curve at half-maximal effect; % is scaled to controls: 0 for no effect and ±100 for the full control effect; nearly all actives have a fitted effect of over 55% in size
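Assay principle: reduced luminescence from a cAMP-responsive reporter in HEK293 cells co-expressing a constitutively active GLP-1R. Conditions: 24 hr compound incubation, 37 deg C, 5% CO2.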
GLP1R ag: GLP-1 receptor (human) agonism; 0.007% of 380,000 active; HEK293 GLP-1R CRE-luciferase, luminescence, 4-6 h; cells express a hypersensitive GLP-1R form; AID 624172; Potency, µM (series often up to 45.6 µM), for the others: at the top dose activation, most hits filed as activators; P43220; also: potency is read from the fitted curve at half-maximal effect; % of control where 0% means no effect
* = called active by the depositor; [ ] = remark or other dose. In the library only some 4.3% were active in any assay of this set; here they are far more common. Unless noted, calls follow the shape of the dose curve; as a rule, active = well fitted curve in the direction sought with a large enough effect; inconclusive = small, poorly fitted or top-dose-only effect, or another doubt; inactive = no such curve, though single readings can be large; an effect the other way counts as inactive or inconclusive.

For CC(NC(=O)[C@H](NC(=O)[C@@H]1Cc2ccccc2CN1)c1ccccc1)c1ccccc1 (some centres not stated) the results were D3 antag -20, DRD3 agonist 14, GLP-1R inv ag -15% and GLP1R ag 6%.
COc1ccccc1S(=O)(=O)Cc1ccc(C(=O)N2CCN(c3ccccc3)CC2)o1 was read as D3 antag 0, DRD3 agonist 3, GLP-1R inv ag -18% and GLP1R ag 3%.
`O=C(Cn1cnc2ccccc2c1=O)Nc1cccc(-c2nnc3n2CCCCC3)c1` gave D3 antag -51*, DRD3 agonist -1, GLP-1R inv ag -9% and GLP1R ag 10%.
For COc1ccc(Cl)c(NC(=O)NCCN2CCN(c3ccccc3)CC2)c1 the results were D3 antag inconclusive, DRD3 agonist -7, GLP-1R inv ag inconclusive and GLP1R ag 2%.
`Cc1[nH]c2ccccc2c1/C=N/NC(=O)c1cccc([N+](=O)[O-])c1` gave D3 antag -4, DRD3 agonist -8, GLP-1R inv ag -30% and GLP1R ag 6%.
`CCOc1cc(C(=O)OCc2cc(=O)n3nc(CC)sc3n2)cc(OCC)c1OCC` gave DRD3 agonist 6 and GLP-1R inv ag 18%.
`O=C(CSc1nc(-c2ccc(Cl)cc2)cs1)Nc1cccc([N+](=O)[O-])c1` gave D3 antag -6, DRD3 agonist 2, GLP-1R inv ag 10µM* and GLP1R ag -2%.
For CCCn1c(SCC(=O)Nc2cccc(C)n2)nc2c1c(=O)n(C)c(=O)n2C the results were D3 antag 8, DRD3 agonist 5, GLP-1R inv ag 1% and GLP1R ag -1%.
`Cc1cccc(C)c1OCC(=O)Nc1oc(-c2ccccc2)c(-c2ccccc2)c1C#N` gave D3 antag 26, DRD3 agonist 26, GLP-1R inv ag 10µM* and GLP1R ag -17%.
Cc1ccc(-c2noc(C3CCCN(C(=O)c4c(F)cccc4F)C3)n2)cc1 (configuration not stated) was read as D3 antag -70*, DRD3 agonist 22, GLP-1R inv ag -6% and GLP1R ag 0%.
Screening CCCCC(=O)OC1=C(C(=O)c2ccccc2)N(CCC)S(=O)(=O)c2ccccc21 returned DRD3 agonist -18 and GLP-1R inv ag 11µM*.
`COc1ccccc1Nc1cc(C(=O)NC2CCC(C)CC2)c2ccccc2n1` (configuration not stated) gave DRD3 agonist 7, GLP-1R inv ag -17% and GLP1R ag -1%.
`O=C1N/C(=N/NC(=O)c2cccc3ccccc23)S/C1=C\c1ccccc1OCc1ccccc1` gave D3 antag -59*, DRD3 agonist 6, GLP-1R inv ag inconclusive and GLP1R ag 0%.
Screening Cc1nnc(SCC(=O)NCC2CCCO2)n1Cc1ccccc1 (configuration not stated) returned D3 antag -8, DRD3 agonist 78*, GLP-1R inv ag 0% and GLP1R ag 0%.
For CNC(=O)c1c(NC(=O)c2nc(SCc3ccc(C)cc3)ncc2Cl)sc2c1CCCC2 the results were DRD3 agonist 3 and GLP-1R inv ag -1%.
For O=C(Nc1nc(-c2ccccc2)c(-c2ccccc2)o1)c1ccc(F)cc1 the results were D3 antag -100*, DRD3 agonist -28, GLP-1R inv ag inconclusive and GLP1R ag -3%.
`Cc1[nH]c2c(Cl)cccc2c(=O)c1CN1CCCC1` gave D3 antag -65*, DRD3 agonist -33, GLP-1R inv ag -8% and GLP1R ag -12%.
Screening Cc1ccc(NC(=O)N2CCc3cc(S(=O)(=O)N4CCC(C)CC4)ccc32)cc1F returned DRD3 agonist -10 and GLP-1R inv ag 14%.
Screening O=c1[nH]cc(N=Cc2cc(Cl)cc(Cl)c2O)c(=O)[nH]1 returned D3 antag -67*, DRD3 agonist -7, GLP-1R inv ag 14% and GLP1R ag -5%.
For N#CCC1c2ccccc2CCN1C(=O)Nc1ccc(C(F)(F)F)cc1 (configuration not stated) the results were D3 antag -94*, DRD3 agonist -34, GLP-1R inv ag -10% and GLP1R ag -1%.
`CCOc1ccc(OCC)c(NC(=O)c2cnn(-c3ccc(F)cc3)c2-n2cccc2)c1` gave DRD3 agonist 3, GLP-1R inv ag inconclusive and GLP1R ag -5%.
Screening CCOc1cc2[nH]c(=S)n(CCCN3CCOCC3)c(=O)c2cc1OCC returned D3 antag -71*, DRD3 agonist -55, GLP-1R inv ag 0% and GLP1R ag -6%.
